# Rows were chosen to be rich in hits. Some 2.9% of all compounds tested hit in one or more screens of this group.
# PLC-gamma1 inh: inhibitors of human phospholipase C gamma1; P19174; purified PLC-gamma1, fluorogenic substrate, fluorescence; inhibition, % at 12.2 µM; 370,000 compounds, 0.84% hits; in the data active = inhibition above about 9.5%
# ADAM17 inh: ADAM17 inhibition, QFRET primary screen. P78536. recombinant ADAM17, EDANS/DABCYL FRET peptide cleavage. inhibition, % at 6.95 µM. 370,000 compounds, 0.83% hits. AID 720648;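 active = inhibition above the mean of compounds lying between control limits plus 3 SD, set per campaign, cut at about 8.5% in these data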;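 note: 0% = DMSO-only wells as the low control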
# PLC-beta3 inh: blocks human PLC-beta3 enzyme activity; 370,000 compounds, 0.18% hits; Q01970; inhibition, % at 12.2 µM; Purified PLC-beta3, fluorogenic substrate, fluorescence;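 note: 0% = median of compound wells on plate and 100% = full blocker control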
# ADAM10 inh: ADAM10 inhibition, QFRET primary screen; AID 720582; O14672; inhibition, % at 7 µM; recombinant ADAM10, EDANS/DABCYL FRET peptide cleavage, 3 h; 370,000 compounds, 0.62% hits;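 active = inhibition above a per-campaign cutoff equal to the mean of compounds falling between control-based bounds plus 3 SD, cut at about 20% in these data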;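 note: 0% = DMSO wells while the 100% control is not disclosed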
# KLK7 zymogen act: proKLK7 (human) activation, primary screen; 370,000 compounds, 0.9% hits; activation, % at 7 µM; purified proKLK7, EDANS-DABCYL substrate fluorescence; 100% is mature enzyme control, 0% vehicle;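 active = activation above the mean of all tested compounds plus 3 SD, computed per campaign excluding outliers beyond control limits, cut at about 13% in these data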
# Target sequence (P49862 whole entry, looked up): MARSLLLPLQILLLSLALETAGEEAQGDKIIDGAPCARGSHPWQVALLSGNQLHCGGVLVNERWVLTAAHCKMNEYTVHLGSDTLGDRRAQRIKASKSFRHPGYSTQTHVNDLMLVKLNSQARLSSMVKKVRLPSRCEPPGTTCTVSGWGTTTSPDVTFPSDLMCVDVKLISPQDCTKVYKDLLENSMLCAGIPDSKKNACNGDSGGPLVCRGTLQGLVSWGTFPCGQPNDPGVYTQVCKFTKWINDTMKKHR
# PLCgamma1 ctr: inhibits human PLC-gamma1 in PLC-beta3 counter-screen; shares compounds with PLC-gamma1 inh; purified PLC-gamma1, fluorogenic substrate, fluorescence; inhibition, % at 12.3 µM; 3,300 compounds, 3.1% hits; in the data active = inhibition above about 9.5%
# PLCb3 confirm: human PLC-beta3 inhibition, confirmation. 3,300 compounds, 1% hits. purified PLC-beta3, fluorogenic substrate fluorescence. shares compounds with PLC-gamma1 inh. inhibition, % at 12.3 µM
# Starred values were filed as active, the others as inactive; i = inactive; . = no result shown. Cut-off read from the data, not from the text of the source, unless noted: active = inhibition above about 11%; inactive = the rest.
SMILES,PLC-gamma1 inh,ADAM17 inh,PLC-beta3 inh,ADAM10 inh,KLK7 zymogen act,PLCgamma1 ctr,PLCb3 confirm
c1ccc(CN2CCN(C(c3ccccc3)c3ccccc3)CC2)cc1,11*,4,1,4,0,-5,2
C[C@@H]1COc2cccc(NCCO)c2S(=O)(=O)N1,-2,0,0,-15,1,.,.
O=S(=O)(CS(=O)(=O)c1ccc(Br)cc1)c1ccc(Br)cc1,27*,-6,0,-5,0,21*,1
Cc1ccccc1CN1CCCCC(NC(=O)c2c(F)cccc2F)C1=O (stereo not drawn),0,2,1,-6,0,.,.
Brc1ccc(-c2nn3c(-c4ccccc4)nnc3s2)cc1,2,-1,-2,-8,0,.,.
c1ccc(C2(CN3CCNC[C@H]3Cc3cccc4ccccc34)CC2)cc1,0,2,-1,-6,0,.,.
CCCCNC(=O)C1c2ccccc2OCC(=O)N1C1CC1 (stereo not drawn),3,-2,2,2,0,.,.
CCc1ccccc1NC(=O)CC1SCCNC1=O (stereo not drawn),11*,3,3,10,1,-7,-1
Cc1cc(Cl)c(OCCCN2CCCCC2)c(Br)c1,10*,5,6,6,-1,-5,0
C[C@@H]1COc2cc(N(C)CCO)ccc2S(=O)(=O)N1,-1,-5,-1,-12,0,.,.
O=C(NCc1cccc(C(F)(F)F)c1)C1C(=O)Nc2ccccc2C(=O)N1Cc1ccccc1 (stereo not drawn),3,-5,-2,-40,0,.,.
COc1ccc(CN(C)C(=O)c2ccc(NS(=O)(=O)c3ccc(C)c([N+](=O)[O-])c3)cc2)c(OC)c1OC,2,0,-6,-3,1,.,.
COc1ccc(N(Cc2cc(=O)[nH]c3ccccc23)C(C)=O)cc1,2,-2,-6,-2,-1,.,.
CC1(C)CC(=O)C2=C(C1)OC(N)=C(C#N)C2c1ccccc1 (stereo not drawn),-2,-1,-4,-6,0,.,.
COc1ccc(Cl)cc1S(=O)(=O)N(C)CC(=O)NCc1ccccn1,9.6*,-4,-6,-9,-1,-1,1
NS(=O)(=O)c1ccc(NC(=S)NC(=O)C2CCCCC2)cc1,11*,8,8,11,0,-5,-5
COc1ccc(C(O)c2ncc(-c3ccccc3C)[nH]2)cc1F (stereo not drawn),3,2,-5,1,0,.,.
Cn1c(CO)nc2c3ccccc3ccc21,2,1,-1,-8,0,.,.
Cc1cc(=O)oc2cc(OC(C)C)ccc12,-16,-113,-30,-464,2,.,.
COc1ccc2cc(C(N)=O)c(=Nc3ccccc3)oc2c1,-42,-244,-57,i,-1,.,.
CCOc1cccc(CN2CCCC(CCC(=O)NCc3ccccc3F)C2)c1O (stereo not drawn),11*,5,11*,0,-1,-6,0
C[N+]1([O-])[C@@H]2Cc3cc4c(cc3[C@@H]1Cc1cc3c(cc12)OCO3)OCO4 (stereo partly drawn),1,8,12*,4,0,-2,-4
CC(=O)NC1C(OCCOc2ccc(Cl)cc2Cl)OC(COC(C)=O)C(OC(C)=O)C1OC(C)=O (stereo not drawn),10*,3,4,2,0,-4,-1
Cc1ccc(S(=O)(=O)N2CC(CBr)=CCC2c2ccccc2)cc1 (stereo not drawn),1,1,1,-2,0,.,.
C#CCOn1c(-n2nc(C)cc2C)nc2ccccc2c1=O,10*,3,-3,8,-1,-2,-3
SMILES,PLC-gamma1 inh,ADAM17 inh,PLC-beta3 inh,ADAM10 inh,KLK7 zymogen act,PLCgamma1 ctr,PLCb3 confirm
Cc1[nH]c2ccccc2c1/C=N/Nc1nncn1N,9.9*,2,6,16,0,-11,-5
COc1ccc(S(=O)(=O)CCC(=O)NCCc2cccc(C)c2)cc1,9.7*,-4,-3,-7,0,-2,0
Cc1cc(C(=O)N2CCC2(C)C(=O)Nc2ccc3[nH]ncc3c2)nn1C (stereo not drawn),3,4,15*,-11,0,-7,-5
CCC(C)[C@H](NC(=O)Nc1cccc(Br)c1)C(=O)OC (stereo partly drawn),13*,4,9,0,0,-6,-1
O=C1NC(c2cccc(C(F)(F)F)c2)c2c(-c3ccccc3)n[nH]c21 (stereo not drawn),-3,-1,4,-1,0,.,.
COc1ccc(NC(=O)Cn2nnc(C(=O)NCc3ccc(C)cc3)c2N)cc1Cl,13*,-2,-6,2,0,-2,-2
O=C(CN1CCC(n2nnc3cc(C(F)(F)F)ccc32)CC1)N1CCc2ccccc21,13*,5,7,12,0,-6,-2
CN(C)C(=O)N1CCN(C(=O)[C@H](CCc2ccccc2)NC(=O)[C@H]2O[C@@H](n3cnc4c(N)ncnc43)[C@H](O)[C@@H]2O)CC1,0,-4,2,-8,0,.,.
O=C(CS(=O)c1cccc(Cl)c1)Nc1ccccc1Cl (stereo not drawn),11*,-6,4,2,0,11*,1
CCc1ccc(CN(C)Cc2c(C(=O)N3CCOCC3)nc3c(C)cccn23)nc1,0,-3,0,-6,0,.,.
CCC(C)[C@H]1CNCCN1CCc1cc(C(F)(F)F)cc(C(F)(F)F)c1 (stereo partly drawn),11*,7,7,17,0,-11,-4
O=C(Nc1cc(Cl)ccc1Cl)C1CCCO1 (stereo not drawn),3,-1,0,1,0,.,.
COC(=O)C(C(=O)OC)[C@H]1C=C[C@@H](C(=O)NS(=O)(=O)c2ccc(C)cc2)N(C(C)=O)C1,81*,0,0,-5,0,76*,-4
Clc1ccc([C@H]2OC[C@@]3(CNCC4CC4)CS[C@H](c4ccc(Cl)cc4)N23)cc1,0,0,0,7,1,.,.
Cc1ccc(/C(N)=N/OC(=O)c2ccc(Cl)cc2Cl)cc1,6,0,13*,5,0,-1,-1
COC(=O)c1cn(-c2ccccc2)nc1-c1ccccc1,-4,-3,2,6,0,.,.
Cc1ccc2nc3n(c(=O)c2c1)CCCCC3,11*,6,5,8,0,-7,-4
C=CCNC(=S)N/N=C/c1ccc(OCc2ccccc2Cl)cc1,10*,7,-1,6,-1,-5,-9
COc1ccc(NS(=O)(=O)c2cn(C)cn2)cc1,-1,-10,1,2,0,.,.
Cc1cc(NS(=O)(=O)c2ccc(NC(=O)CSc3nc4sc(C)c(C)c4c(=O)n3Cc3ccco3)cc2)nc(C)n1,-4,3,-1,5,0,.,.
O=C(CS(=O)c1cccc(C(F)(F)F)c1)Nc1ccc(Cl)cc1Cl (stereo not drawn),17*,1,3,1,-1,13*,4
CC(C)c1onc(C(=O)N2CCOCC2)c1[N+](=O)[O-],8,5,13*,10,0,-5,-1

# Bioassay records as filed in PubChem.
